Screening data deposited in PubChem by National Center for Advancing Translational Sciences (NCATS).
IL-1B inflam inh: qHTS for Inhibitors of Inflammasome Signaling: IL-1-beta AlphaLISA Primary Screen | actives 4.7% (n = 360,000) | THP-1 LPS/ATP IL-1B secretion, AlphaLISA, 16 h; active compounds read low | activity change, % at 57.5 µM; in the data active = activity change below about -50%; inconclusive = mostly about -30% to -49%; also: % is scaled to controls: 0 for no effect and ±100 for the full control effect
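Secreted IL-1B measured by AlphaLISA bead assay after 16 h compound exposure of THP-1 cells; compounds (final up to 57.5 uM) added 1 h before LPS (250 ng/mL) and ATP (1.25 mM) stimulation; lower signal means less secretion.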
MCF10A rerep: A quantitative high throughput screen for small molecules that induce DNA re-replication in MCF 10a normal breast cells; MCF 10A DNA re-replication, Hoechst nuclear intensity, 48 h; Potency, µM (series often up to 46.1 µM), without a hit: at the top dose activity, positive = re-replication, actives largely listed as activators; actives 2.9% (n = 350,000); AID 624296, 2012; also: potency is read from the fitted curve at half-maximal effect; % of control where 0% means no effect; nearly all actives have a fitted effect of over 50% in size
SW480 rereplic: A quantitative high throughput screen for small molecules that induce DNA re-replication in SW480 colon adenocarcinoma cells; SW480 DNA re-replication, Hoechst DNA content imaging, 48 h; Potency, µM (highest dose often 46.1 µM), without a hit: at the top dose re-replication activation, hits mostly activators; actives 1.8% (n = 340,000); also: potency is read from the fitted curve at half-maximal effect; % of control where 0% means no effect; nearly all actives have a fitted effect of over 55% in size
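Image-based read-out: total Hoechst fluorescence of nuclei (405 nm excitation, 500-530 nm emission), with hits raising the fraction of high-intensity nuclei. SW480 colon cells incubated 48 hr with compounds at 37 C.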
KB-V1 MDR tox: qHTS assay for MDR1-selective chemotherapeutics: Primary screen using the drug-selected MDR subline cells KB-V1. Potency, µM (highest dose often 46.1 µM), actives largely listed as cytotoxic. AID 1347076, 2019. actives 3.4% (n = 400,000). KB-V1 MDR cells viability, CellTiter-Glo, 72 h; also: potency is read from the fitted curve at half-maximal effect; % is scaled to controls: 0 for no effect and ±100 for the full control effect; nearly all actives have a fitted effect of over 60% in size
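Potencies derive from concentration-effect curves fitted to normalized luminescence (CellTiter-Glo) of KB-V1 cells treated for 72 h at 37 degrees C in phenol-red-free DMEM containing 10% FBS.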
KB-3-1 tox: qHTS assay for MDR1-selective chemotherapeutics: Primary screen using the parental adenocarcinoma cell KB-3-1; KB-3-1 viability, CellTiter-Glo ATP luminescence, 72 h; Potency, µM (series often up to 46.1 µM), usual class: cytotoxic; actives 1.4% (n = 400,000); AID 1347075, 2019; also: potency is read from the fitted curve at half-maximal effect; % is scaled to controls: 0 for no effect and ±100 for the full control effect; nearly all actives have a fitted effect of over 60% in size
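Cytotoxicity measured as CellTiter-Glo luminescence after 72 h at 37 C. Compound titrations were pinned onto drug-naive KB-3-1 parental adenocarcinoma cells grown in DMEM with 10% FBS, and normalized data fitted to concentration-response curves.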
* marks the source's active call; other numbers are inactive results; i = inactive; ? = inconclusive; . = not tested or not shown. In the library only some 9.9% were active in any assay of this set; here they are far more common. Unless noted, calls follow the shape of the dose curve; as a rule, active = well fitted curve in the direction sought with a large enough effect; inconclusive = small, poorly fitted or top-dose-only effect, or another doubt; inactive = no such curve, though single readings can be large; an effect the other way counts as inactive or inconclusive.

SMILES	IL-1B inflam inh	MCF10A rerep	SW480 rereplic	KB-V1 MDR tox	KB-3-1 tox
O=C1Nc2ccc(I)cc2C1=Cc1cc(Br)c(O)c(Br)c1	.	.	.	i	i
CN(C)/C=C/C(=O)c1ccc([N+](=O)[O-])c(CS(=O)(=O)c2ccc(Cl)cc2)c1	8	6%	-8%	i	i
COC(=O)[C@@]12C[C@@H](CC(=O)NCCCN3CCCC3=O)C(=O)N(Cc3cccc4ccccc34)C1=CCC(C)(C)C2	-24	.	.	i	i
CC12CC3(C)CC(C)(C1)CC(C(=O)NC(=S)N1CCCC1)(C2)C3	11	24%	?	i	i
Cc1ccc(CNC(=O)c2ccc3c(c2)N(Cc2ccccc2Cl)C(=O)CS3)cc1	.	.	.	i	i
CCN1CCN(C(=O)C2CCN(S(=O)(=O)N3CCC4(CC3)OCCO4)CC2)CC1	9	-2%	-5%	i	i
O=C1CCc2cc([S+](=O)([O-])Nc3ccc(N[S+](=O)([O-])c4ccc5c(c4)CCC(=O)N5)cc3)ccc2N1	.	.	.	i	i
COCCN(CCOC)S(=O)(=O)c1ccc(C(=O)Nc2nc(-c3ccccc3)c(C(=O)c3ccccc3)s2)cc1	28	?	2%	?	i
COc1ccc(CCNC(=O)C2CCCN(Cc3nc(-c4ccccc4C)oc3C)C2)cc1OC (stereo not drawn)	-4	12%	7%	16µM*	i
O=C(N/N=C/c1ccc2c(c1)OCO2)c1ccc(NS(=O)(=O)c2cccs2)cc1	-60*	10%	?	i	i
O=C(Nc1ccc(N2CCN(C(=O)c3ccccc3)CC2)c(Cl)c1)c1ccc(Br)o1	-101*	?	14%	i	?
CCN(C)C1CN(Cc2cn(Cc3cc(C)cc(C)c3)nn2)S(=O)(=O)C1 (stereo not drawn)	-52*	.	.	?	i
CN(C)CCNC(=O)Cc1ccc(NC(=O)N2CCCCc3ccccc32)cc1	.	.	.	i	i
CCN(CC)c1ccc(C(=O)N/N=C(\C)c2ccc(O)cc2)cc1	-6	8.2µM*	-4%	i	13µM*
Cc1cc(/C=C(/C#N)c2cccc(F)c2)c(C)n1-c1cccnc1	-89*	?	?	i	i
O=C(CSc1nnc(CNc2ccc(F)cc2)o1)N1c2ccccc2Sc2ccccc21	?	10%	-2%	3.3µM*	?
CC1(C)O[C@@H]2[C@H](O1)[C@@H](CO)O[C@H]2n1ccc(=O)[nH]c1=O	11	22%	-4%	i	i
O=c1c(-c2nc3ccccc3s2)cccn1Cc1ccc(Cl)cc1	16	3.3µM*	?	i	i
COc1ccccc1C(=O)Nc1c[nH]c(=O)[nH]c1=O	-5	9%	2%	i	i
c1ccc(-c2cn(-c3ccccc3)c3ncnc(NCCCN4CCOCC4)c23)cc1	-86*	?	0%	i	i
CCc1ccc(NC(=O)c2ccnc(C(C)(C)C)c2)cc1	-21	-3%	-14%	21µM*	i
COc1ccc(S(=O)(=O)N2CCCCCC2)cc1N(C)S(=O)(=O)c1ccccc1	-4	12µM*	0%	?	i
COc1cc(NC(=O)c2ccccc2)c(C)cc1NC(=O)CC(CC(=O)O)c1ccccc1 (stereo not drawn)	20	4%	-7%	i	i
Cc1ccc(NS(=O)(=O)c2ccc3c(c2)C(Cl)(Cl)C(=O)N3)cc1C	.	.	.	i	i
COc1ccc(C(=O)Cc2ccc(OC)c(OC)c2)cc1	0	-4%	2%	23µM*	i
OCCCNc1nc(-c2ccccc2)c2cc(Br)ccc2n1	-76*	4.6µM*	?	?	?
COC(=O)c1ccc([N+](=O)[O-])c(CS(=O)(=O)c2ccc(Cl)cc2)c1	72	4%	0%	i	i
Cc1ccc(C)c(OCCC(=O)Nc2cccc(S(=O)(=O)N3CCCCC3)c2)c1	?	13%	-1%	15µM*	i
O=C(N/N=C/c1ccc(Cl)cc1)c1cc2c(s1)-c1ccccc1CC2	15	?	?	?	21µM*
